Assay results: PubChem BioAssay (NCI)
The panel holds about 83,000 compounds, 20% with a hit somewhere; the sample as a whole holds those more often.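 Testing used 96-well plates and a 48-hour single-concentration exposure. Example: -40 means 40% of the starting cells died.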 Activity calls are given as the source filed them. The calls were made as follows: active = growth percent below 10; inactive = the rest.

Legend:
Assay in all cases: NCI-60 one-dose screen, 48 h (100 = growth as untreated, 0 = no growth, -100 = all killed)
[1] = tested on: A549/ATCC NSCLC; conditions: 10 µM unless noted
[2] = tested on: DU-145 prostate; conditions: 10 µM unless noted
[3] = tested on: K-562 leukemia; conditions: 10 µM unless noted
[4] = tested on: RXF 393 renal; conditions: 10 µM unless noted
[5] = tested on: UACC-257 melanoma; conditions: 10 µM unless noted
[6] = tested on: HT29 colon; conditions: 10 µM unless noted
[7] = tested on: SNB-75 CNS; conditions: 10 µM unless noted
[8] = tested on: PC-3 prostate; conditions: 10 µM unless noted
[9] = tested on: SK-MEL-5 melanoma; conditions: 10 µM unless noted
[10] = tested on: UACC-62 melanoma; conditions: 10 µM unless noted
[11] = tested on: SK-MEL-2 melanoma; conditions: 10 µM unless noted
[12] = tested on: ACHN renal; conditions: 10 µM unless noted
[13] = tested on: A498 renal; conditions: 10 µM unless noted
[14] = tested on: HL-60(TB) leukemia; conditions: 10 µM unless noted
[15] = tested on: MOLT-4 leukemia; conditions: 10 µM
[16] = tested on: OVCAR-8 ovarian; conditions: 10 µM unless noted
[17] = tested on: OVCAR-5 ovarian; conditions: 10 µM unless noted
[18] = tested on: HS 578T breast; conditions: 10 µM unless noted
[19] = tested on: NCI/ADR-RES ovarian; conditions: 10 µM unless noted
[20] = tested on: T-47D breast; conditions: 10 µM unless noted

Measured: growth

S=P(N1CCCCCC1)(N1CC1)N1CC1
inactive: [1] 104% | [2] 112% | [3] 97% | [4] 124% | [5] 106% | [6] 101% | [7] 98.7% | [8] 93.7% | [9] 107% | [10] 98.3% | [11] 97.9% | [12] 104% | [13] 107% | [14] 84.3% | [15] 33.4% | [16] 100% | [17] 107% | [18] 122% | [19] 104% | [20] 94.5%

O=c1cc[nH]c(=O)o1
inactive: [2] 104% | [3] 105% | [4] 114% | [6] 95.9% | [7] 84.7% | [8] 98% | [9] 105% | [10] 99.4% | [11] 93.3% | [12] 115% | [13] 114% | [14] 80.2% | [15] 97.4% | [16] 96.6% | [17] 109% | [18] 120% | [19] 111% | [20] 96.3%

CC(=O)Oc1ccc(Cl)cc1
inactive: [1] 97.9% | [3] 94.5% | [4] 105% | [5] 95.1% | [6] 98.3% | [7] 81.9% | [8] 91.3% | [9] 104% | [10] 91.9% | [11] 106% | [12] 97.5% | [13] 82.2% | [14] 98.4% | [15] 90.3% | [16] 101% | [17] 88.7% | [18] 90.3% | [19] 99.1% | [20] 94.2%

COc1cc(C2=NN(c3ccccc3)C(c3sc(N(CCCl)CCCl)nc3Cl)C2)cc(OC)c1OC (stereo not given)
inactive: [1] 83% | [2] 102% | [3] 74.3% | [4] 106% | [5] 87.4% | [6] 84.5% | [7] 69.2% | [8] 73.9% | [9] 88.4% | [10] 48.4% | [11] 85.2% | [12] 88.8% | [13] 93.2% | [14] 96.2% | [15] 70.9% | [16] 90.4% | [17] 99.5% | [18] 85.8% | [19] 93.8% | [20] 68.7%

CO[C@@H](c1ccccc1Cl)[C@H](C)OC(N)=O
inactive: [1] 98.4% | [2] 106% | [3] 104% | [4] 113% | [5] 91.7% | [6] 106% | [7] 70.8% | [8] 98.1% | [9] 98.7% | [10] 93.1% | [11] 107% | [12] 99.6% | [13] 96.3% | [14] 106% | [15] 107% | [16] 103% | [17] 91.5% | [18] 99.9% | [19] 103% | [20] 101%

NC(=O)SCC(=O)Nc1ccc([As](=O)(O)O)cc1
inactive: [1] 85.9% | [2] 101% | [3] 75.5% | [4] 95.7% | [5] 74.1% | [6] 93.7% | [7] 96.6% | [8] 77.8% | [9] 102% | [10] 97.3% | [11] 73.3% | [12] 100% | [13] 113% | [14] 56.9% | [15] 86.1% | [16] 83.4% | [17] 125% | [18] 82.3% | [19] 86.4% | [20] 112%

CCC(C)/C=C(C)/C=C/C(=O)c1c(O)c(-c2ccc(O)cc2)c[nH]c1=O (stereo not given)
inactive: [1] 63.1% | [2] 24.8% | [3] 39.2% | [4] 52.3% | [5] 55.8% | [6] 14.3% | [7] 51.5% | [8] 45% | [9] 63.4% | [10] 48.8% | [11] 89.1% | [12] 50.5% | [13] 47.6% | [14] 36% | [15] 29.4% | [16] 51.2% | [18] 52.7% | [19] 33.5% | [20] 48.6%

C1CN1c1nc(N2CC2)nc(N2CC2)n1
inactive: [1] 59.8% | [3] 26.4% | [4] 39% | [5] 43.7% | [6] 44.9% | [8] 45.2% | [9] 20.1% | [10] 41.1% | [11] 76.9% | [13] 57.9% | [15] 10.5% | [17] 64.5% | [18] 72.3% | [19] 36.8% | [20] 26.7%
active: [2] -1.22% | [7] -17.6% | [12] -29.7% | [14] 0.901%
